# ChEMBL document CHEMBL3988442, “University of Dundee, Small-Polar-MMV Screening Library” (2021)
# Among all 66,000 compounds or so, about 960 (1.5%) showed an effect of 50% or more. The entries come from a sample that favours strong results as a whole.
# Test system: Trypanosoma brucei
# Experiment: Trypanosoma brucei 72 hour study
# Format: functional, organism-based
# Set-up: scale not given: in the data most compounds retested in dose-response had high values
smiles,measurement,setting,value
O=C1CCCN1C(CNS(=O)(=O)C1CC1)Cc1cccc(F)c1 (centres undefined),Percent Effect,"30 µM, 30.03 µM",7.214%
Cc1sc2c(C3CCCN(S(C)(=O)=O)C3)nc(C)n2c1C (centres undefined),Percent Effect,"30.3 µM, […]",73.25%
Cc1sc2c(C3CCCN(C(C)C)C3)nc(C)n2c1C (centres undefined),Percent Effect,"30.3 µM, […]",-21.43%
COCCN1CCCC(c2nc(C)n3c(C)c(C)sc23)C1 (centres undefined),Percent Effect,"30.3 µM, […]",-27.06%
O=C(O)C(F)(F)F.c1cncc(CN2Cc3nccn3CC(Cn3cncn3)C2)c1 (centres undefined),Percent Effect,"30 µM, 30.03 µM",-73.02%
Cc1nnc(C(C)NCC2(c3ccc(F)cc3)CCCCC2)o1 (centres undefined),Percent Effect,"30.3 µM, […]",9.19%
Cc1nnc(C(C)NCC2(c3ccc(Cl)cc3)CCCC2)o1 (centres undefined),Percent Effect,"30.3 µM, […]",-10.5%
Cc1cccc(C2(CNC(C)c3nnc(C)o3)CCCC2)c1 (centres undefined),Percent Effect,"30.3 µM, […]",99.4%
Cc1nnc(C(C)NCC2(c3ccc(Cl)cc3)CCOCC2)o1 (centres undefined),Percent Effect,"30.3 µM, […]",-12.99%
COc1ccc(C2(CNC(C)c3nnc(C)o3)CCCCC2)cc1 (centres undefined),Percent Effect,"30.3 µM, […]",100.1%
COc1cccc(C2(CNC(C)c3nnc(C)o3)CCCC2)c1 (centres undefined),Percent Effect,"30.3 µM, […]",-15.21%
Cc1nccc(CNC(=O)NC(c2ncc(C)s2)C2CC2)n1 (centres undefined),Percent Effect,"30 µM, 30.03 µM",-69.67%
CN(C)CCOCc1nnc2n1CCN(Cc1ccco1)CC2.O=C(O)C(F)(F)F.O=C(O)C(F)(F)F,Percent Effect,"30.3 µM, […]",-5.145%
CCC1=N[C@@]2(CC[C@@H]3CN(Cc4ccc(C)cc4)C[C@@H]32)C(=O)N1C.O=C(O)C(F)(F)F,Percent Effect,"30.3 µM, […]",-61.95%
O=C(O)C(F)(F)F.O=C1CC2(CCCCN2C(=O)c2ccncc2)CN1CC1CC1 (centres undefined),Percent Effect,"30.3 µM, […]",-11.8%
O=C(CCn1cncn1)N1CCCC1c1noc(C2CC2)n1 (centres undefined),Percent Effect,10 µM,-39.57%
COCCN1CCC2(CC1)CC(NC(=O)C1CC1)c1ccccc1O2.O=C(O)C(F)(F)F (centres undefined),Percent Effect,"30.3 µM, […]",-14.66%
Fc1ccc2[nH]c3c(c2c1)CCN1C(c2ccccn2)N2CCC31CC2 (centres undefined),Percent Effect,"30.3 µM, […]",100.3%
CC(=O)NC1CCCc2c1[nH]c1ccc(F)cc21 (centres undefined),Percent Effect,"30 µM, 30.03 µM",-27.6%
Fc1ccc2[nH]c(C3CCCN3CCc3ccccn3)nc2c1 (centres undefined),Percent Effect,"30 µM, 30.03 µM",22.71%
O=C(N1CCC(OCc2ccccn2)CC1)C1(c2ccc(F)cc2)CC1,Percent Effect,"30 µM, 30.03 µM",-36.15%
Fc1ccc2[nH]c3c(c2c1)CCN1C(c2ccncc2)N2CCC31CC2 (centres undefined),Percent Effect,"30.3 µM, […]",100.7%
Cc1nc(Nc2ncccn2)cc(C2CCN(CC(C)C)C2)n1 (centres undefined),Percent Effect,"30.3 µM, […]",4.591%
CN(CCCOc1ccccc1Cl)C(=O)CN1C[C@@H]2CC[C@H](CC1=O)N2,Percent Effect,"30.3 µM, […]",-75.76%
COc1ccccc1-c1ncc(CN2C[C@@H](N(C)C)[C@H](C(C)C)C2)s1,Percent Effect,"30.3 µM, […]",89.3%
COc1ccccc1-c1ncc(CN2CCCC[C@H](N(C)C)C2)s1,Percent Effect,"30.3 µM, […]",40.64%
COc1ccccc1-c1ncc(CN2C[C@H](O)[C@@H](N3CCCC3)C2)s1,Percent Effect,"30.3 µM, […]",20.14%
COc1ccc(C2CCCN2C(=O)NCCCn2ccnc2)cc1 (centres undefined),Percent Effect,"30.3 µM, […]",-18.05%
CCCc1ccc(C(C)Nc2ncnc3c2CCNC3)cc1 (centres undefined),Percent Effect,"30.3 µM, […]",56.69%
Cc1ccccc1C(CNc1ncnc2c1CCNC2)N(C)C (centres undefined),Percent Effect,"30 µM, 30.03 µM",-30.9%
Cc1ccccc1C(Nc1ncnc2c1CCNC2)c1ccccc1 (centres undefined),Percent Effect,"30 µM, 30.03 µM",-12.11%
CC(C)Nc1ncnc2c1CCNCC2,Percent Effect,"30.3 µM, […]",-40.35%
CC(Nc1ncnc2c1CCNC2)c1ccc(C(C)(C)C)cc1 (centres undefined),Percent Effect,"30.3 µM, […]",90.36%
CCOc1ccc(C(C)Nc2ncnc3c2CCNC3)cc1OCC (centres undefined),Percent Effect,"30.3 µM, […]",2.402%
CC(Nc1ncnc2c1CCNCC2)c1nc2c(s1)CCCC2 (centres undefined),Percent Effect,"30 µM, 30.03 µM",6.589%
CC(Nc1ncnc2c1CCNC2)c1ccc2c(c1)CCCC2 (centres undefined),Percent Effect,"30.3 µM, […]",100.2%
Cc1cc(C)n(CC(C)Nc2ncnc3c2CCNC3)n1 (centres undefined),Percent Effect,"30 µM, 30.03 µM",-30.59%
CCNC(c1ccc(F)cc1)c1cccnc1 (centres undefined),Percent Effect,"30 µM, 30.03 µM",-17.98%
O=C(O)C(F)(F)F.O=C(c1cccs1)N1CC[C@@H](N2CCOCC2)[C@@H]1Cc1ccccc1,Percent Effect,"30 µM, 30.03 µM",16.01%
O=C(O)C(F)(F)F.O=C(O)[C@]12CCCN(CC3CCOC3)C[C@H]1CN(c1ncccn1)C2 (some centres undefined),Percent Effect,"30.3 µM, […]",-92.21%
Cc1cccc(C(=O)N2CCCN(CCCSCC#N)CC2)c1,Percent Effect,"30 µM, 30.03 µM",-25.24%
O=C(O)C(F)(F)F.O=C(c1ccccc1)N1CCC[C@]2(C[C@@H](Oc3ncccc3F)CO2)C1,Percent Effect,"30 µM, 30.03 µM",-46.98%
CC(C)CC(=O)NCCn1nc(C2CCNC2)c2cccnc21.Cl (centres undefined),Percent Effect,"30.3 µM, […]",2.604%
CC(=O)N1N=C(c2ccco2)OC1C(=O)NCC(C)C (centres undefined),Percent Effect,"30.3 µM, […]",15.99%
same,Percent Effect,"10 mM, 10 mM as filed; unlikely as a test dose",-43.02%
CC(=O)N1N=C(c2ccco2)OC1C(=O)N(CC(C)C)CC(C)C (centres undefined),Percent Effect,"30.3 µM, […]",65.41%
same,Percent Effect,"10 mM, 10 mM as filed; unlikely as a test dose",-14.31%
CC(=O)N1N=C(c2ccco2)OC1C(=O)N(C)CCc1ccccc1 (centres undefined),Percent Effect,"30.3 µM, […]",-0.7394%
same,Percent Effect,"10 mM, 10 mM as filed; unlikely as a test dose",-39.66%
